Bioassay records: PubChem, National Center for Advancing Translational Sciences (NCATS)
HPGD block – inhibitors of human 15-hydroxyprostaglandin dehydrogenase (HPGD) | P15428 | purified HPGD, NADH fluorescence kinetic, PGE2 substrate | Potency, µM, for the others: at the top dose activity change, negative = inhibition, actives largely listed as inhibitors | 150,000 compounds, 4.3% hits; further: potency means the concentration at half of the fitted maximal effect
Target sequence (P15428 whole entry, looked up): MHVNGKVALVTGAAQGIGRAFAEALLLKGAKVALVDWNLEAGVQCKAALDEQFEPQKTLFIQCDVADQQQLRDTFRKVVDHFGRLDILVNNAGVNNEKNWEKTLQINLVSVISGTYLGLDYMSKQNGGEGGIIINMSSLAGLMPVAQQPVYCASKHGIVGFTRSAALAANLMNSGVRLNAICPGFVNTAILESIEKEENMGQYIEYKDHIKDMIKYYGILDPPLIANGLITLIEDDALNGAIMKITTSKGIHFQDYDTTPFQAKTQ
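NADH formation kinetics: reaction with 30 uM PGE2 and 1 mM NAD+ (final), 20 nM enzyme, Tris-HCl pH 8 with Tween 20, after 15 min compound preincubation at room temperature. Fluorescence change, last versus first of five reads.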
PNC assembly inh – perinucleolar compartment assembly inhibition. activity change (PNC), negative = inhibition, % at 10 µM. AID 2417. 140,000 compounds, 3.1% hits. PC3M PTB-GFP, PNC prevalence imaging, 16 h; hits give low values;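 active means readout at or below -70, meaning at least 70% loss of cells showing the perinucleolar compartment, a nuclear body marking cancer cells; inconclusive means readout between -30 and a set limit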;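 further: plate controls were DMSO wells for no effect and camptothecin positive control wells for full effect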
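Read-out is percentage of cells bearing a perinucleolar compartment, from automated 20x imaging of fixed, Hoechst-stained PC3M PTB-GFP cells. Cells were seeded 4 h, then exposed 16 h to compound (23 nl of library stock) in duplicate plates.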
KDM4E inh – inhibitors of human JMJD2E histone demethylase; 230,000 compounds, 1.6% hits; B2RXH2; Potency, µM (highest dose often 57.1 µM), without a hit: top-dose activity change, negative = inhibition, actives largely listed as inhibitors; JMJD2E catalytic domain, FDH-coupled NADH fluorescence (FDH is formaldehyde dehydrogenase);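 further: potency means the concentration at half of the fitted maximal effect; 0% = wells with enzyme and -100% = buffer wells without enzyme; nearly all actives have a fitted effect of over 50% in size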
Target sequence (B2RXH2 1-337 limits assumed): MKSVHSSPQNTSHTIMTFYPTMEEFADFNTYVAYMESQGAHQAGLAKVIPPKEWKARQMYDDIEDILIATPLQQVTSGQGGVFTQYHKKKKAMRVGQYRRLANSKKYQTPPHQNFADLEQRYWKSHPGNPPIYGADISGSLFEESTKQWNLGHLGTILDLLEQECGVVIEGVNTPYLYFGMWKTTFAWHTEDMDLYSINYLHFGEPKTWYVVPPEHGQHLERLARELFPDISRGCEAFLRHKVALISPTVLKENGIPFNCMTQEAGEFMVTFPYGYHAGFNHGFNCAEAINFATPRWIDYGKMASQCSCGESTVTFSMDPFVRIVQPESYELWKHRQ
ALDH1A1 inh – blocks purified human ALDH1A1 activity; P00352; Purified ALDH1A1, NADH fluorescence, propionaldehyde substrate; Potency, µM (top dose mostly 75.3 µM), for the others: at the highest dose activity, negative = inhibition, usual class: inhibitors; 220,000 compounds, 7.3% hits; AID 1030;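 further: potency means the concentration at half of the fitted maximal effect; plate controls were no enzyme wells and a reference inhibitor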
Starred values were filed as active, the others as inactive; [ ] = another dose, or the depositor's remark. An excerpt weighted towards active compounds, which were near 11% of everything screened. Unless noted, the call rests on the fitted dose curve; in most records, active means well fitted inhibition curve with a large enough effect (not every such curve was filed as active); inconclusive means small, poorly fitted or top-dose-only effect, or another doubt; inactive means no such curve, though single readings can be large or run the other way. Unless noted, on the % scale 0 is the no-effect control and ±100 the full control effect.

For COc1ccc(C(=O)COC(=O)CCN2C(=O)C3C4CC(C(Br)C4Br)C3C2=O)cc1 (stereo not given) the results were HPGD block -10%, PNC assembly inh 35, KDM4E inh 3% and ALDH1A1 inh -5%.
For Cc1ccc(CN2CCN(CC(=O)N/N=C/c3ccc(C)o3)CC2)cc1 the results were KDM4E inh -6%.
`Cc1ccc(-n2cccc2/C=C2/C(=N)N3C(=NC2=O)SN=C3S(C)(=O)=O)cc1Cl` gave HPGD block -15%, PNC assembly inh 0, KDM4E inh 22µM* and ALDH1A1 inh 18µM*.
For OC[C@H]1NC[C@H](O)[C@@H](O)[C@H]1O the results were HPGD block -11%, KDM4E inh 14% and ALDH1A1 inh -13%.
For O=C(c1ccccc1)c1c2c(cc3sc4ccccc4[n+]13)-c1cccc3cccc-2c13 the results were HPGD block -8%, PNC assembly inh -14, KDM4E inh 16µM* and ALDH1A1 inh -7%.
For COc1cc([N+](=O)[O-])ccc1-c1ccc(C(=O)Nc2ccc(NC(C)=O)cc2)o1 the results were HPGD block 28µM*, PNC assembly inh 58, KDM4E inh 2% and ALDH1A1 inh 0.89µM*.
O=C(CC1SC(=NCCc2ccccc2)N(/N=C/c2cccs2)C1=O)Nc1ccc(Cl)cc1 (stereo not given) was read as HPGD block -29%, PNC assembly inh inconclusive, KDM4E inh -2% and ALDH1A1 inh -5%.
`Cn1c(=O)c([N+](=O)[O-])c(NCCc2ccccc2)c2ccccc21` gave HPGD block 16µM*, PNC assembly inh inconclusive, KDM4E inh 1% and ALDH1A1 inh -8%.
`Cc1ccc(Cl)cc1NC(C#N)c1ccccc1` (stereo not given) gave KDM4E inh -8%.
`COc1ccc(C(=O)NNC(=S)NC(=O)c2cc(-c3ccccc3)nc3ccccc23)cc1` gave HPGD block -8%, PNC assembly inh 85, KDM4E inh inconclusive and ALDH1A1 inh -12%.
Screening Brc1ccc2nc(-c3cccs3)c(NCC3CCCO3)n2c1 (stereo not given) returned KDM4E inh inconclusive and ALDH1A1 inh 7.9µM*.
COc1ccc(-c2n[nH]c(=S)n2-c2cc(OC)ccc2OC)cc1 was read as KDM4E inh -7%.
For S=c1nc(-c2ccccc2)n(Cc2ccco2)c2c1CCCC2 the results were HPGD block inconclusive, PNC assembly inh 25, KDM4E inh -6% and ALDH1A1 inh 10µM*.
Screening COc1ccc2c(c1)c(C(=O)N/N=C/c1ccc(Br)cc1)c(C)n2C returned KDM4E inh -4%.
`COc1cc(C=C2C(=O)c3ccccc3C2=O)cc(OC)c1OC` gave KDM4E inh -26% and ALDH1A1 inh 1.6µM*.
Screening O=c1[nH]n(-c2ccc(Cl)cc2)c2ncccc12 returned HPGD block 11µM*, PNC assembly inh 3, KDM4E inh 4% and ALDH1A1 inh 2%.
`COc1cc([N+](=O)[O-])cc(/C=N/NC(=O)C(C)Nc2cccc(C)c2)c1O` (stereo not given) gave HPGD block -9%, PNC assembly inh inconclusive, KDM4E inh 3.2µM* and ALDH1A1 inh -1%.
`CCC1=C2CC[C@H]3C(=O)N(CC(=O)OC)C(=O)[C@H]3[C@H]2[C@@]2(Cc3ccccc3)C(=NCCc3c[nH]c4ccccc34)OC(=O)N2C1=O` gave HPGD block -1%, KDM4E inh -7% and ALDH1A1 inh -7%.
COc1ccc2[nH]c(=O)c(CN(Cc3ccco3)C(=O)c3ccccc3)cc2c1 was read as HPGD block inconclusive, PNC assembly inh 23, KDM4E inh inconclusive and ALDH1A1 inh inconclusive.
CC1CCC(C(C)(C)O)CC2=C1CCC2C (stereo not given) was read as HPGD block 1%, KDM4E inh 2% and ALDH1A1 inh 10%.
Screening Nc1nc(Sc2c([N+](=O)[O-])cc(C(F)(F)F)cc2[N+](=O)[O-])n[nH]1 returned KDM4E inh -1% and ALDH1A1 inh -3%.
`COC(=O)COc1ccc(S(=O)(=O)Nc2ccc(C(N)=O)cc2)cc1Cl` gave HPGD block -3%, PNC assembly inh -92*, KDM4E inh 5% and ALDH1A1 inh -3%.
`Cc1cc(C)nc(Nc2n[nH]c(-c3ccccc3Br)n2)n1` gave HPGD block -8%, PNC assembly inh inconclusive, KDM4E inh -3% and ALDH1A1 inh inconclusive.
Screening CCN(CC)S(=O)(=O)c1ccc2oc(SCC3CN=C(c4ccc(OC)cc4)S3)nc2c1 (stereo not given) returned HPGD block 14µM*, PNC assembly inh 24, KDM4E inh inconclusive and ALDH1A1 inh 22µM*.
Screening C=CCSc1nnc(Cc2c(C)[nH]c3ccccc23)o1 returned HPGD block -11%, PNC assembly inh -23, KDM4E inh -2% and ALDH1A1 inh 2%.
For O=C(NNc1ccc([N+](=O)[O-])cc1)C1CC2CCCC(C1)C2=O (stereo not given) the results were HPGD block -17%, PNC assembly inh -109*, KDM4E inh -15% and ALDH1A1 inh -8%.
Screening CC1CCCN(C(=O)C2CCC(CNc3c(N4CCCCC4)c(=O)c3=O)CC2)C1 (stereo not given) returned KDM4E inh -1%.
Screening CNC(=O)CSc1nnc(-c2cc(C)cc(C)c2)o1 returned HPGD block -10%, PNC assembly inh -103*, KDM4E inh 10% and ALDH1A1 inh 4%.
`c1coc(CSc2ncnc3c2oc2ccccc23)c1` gave KDM4E inh -6%.
Screening COc1ccc(C[C@H]2CN3C(=NC[C@H]3Cc3ccccc3)N2CCNC(=O)CCC2CCCCC2)cc1 returned KDM4E inh -3% and ALDH1A1 inh 10µM*.
For CCN(CC(=O)NC(C)C)C(=O)Cc1ccc(C)c(C)c1 the results were KDM4E inh -4% and ALDH1A1 inh 6%.
For COc1cc(-c2nnc3n(CCc4ccccc4)c(=O)c4ccccc4n23)cc(OC)c1OC the results were HPGD block -27%, PNC assembly inh inconclusive, KDM4E inh 7% and ALDH1A1 inh 0.22µM*.
O=C(C(Cc1ccccc1)NS(=O)(=O)c1cccc2cccnc12)N1CCc2ccccc21 (stereo not given) was read as HPGD block -4%, PNC assembly inh 6, KDM4E inh 2% and ALDH1A1 inh -6%.
CCOc1ccc(S(=O)(=O)NCc2ccccn2)cc1 was read as HPGD block -15%, PNC assembly inh -111*, KDM4E inh 2% and ALDH1A1 inh inconclusive.
Screening O=[N+]([O-])c1cccc(-c2ccc(C(=S)N3CCOCC3)o2)c1 returned KDM4E inh -21% and ALDH1A1 inh 3%.
Screening CC1=Nn2c(nc(-c3ccccc3)c2-c2ccccc2)N(CC(N)=O)C(=O)C1 returned HPGD block -9%, PNC assembly inh inconclusive, KDM4E inh -1% and ALDH1A1 inh 17%.
`CCOC(=O)c1c(-c2ccncc2)csc1N` gave HPGD block inconclusive, PNC assembly inh inconclusive, KDM4E inh -11% and ALDH1A1 inh inconclusive.
Screening Fc1cccc2sc(N3CCCC3)nc12 returned KDM4E inh 3% and ALDH1A1 inh -12%.
Screening Fc1cnc(N2CCc3ccccc32)nc1N1CCc2ccccc21 returned HPGD block inconclusive, PNC assembly inh 33, KDM4E inh 8% and ALDH1A1 inh 2.2µM*.
`CC(=O)N1CC=CC1(C)C(=O)NCC1CC1` (stereo not given) gave HPGD block inconclusive, KDM4E inh 16% and ALDH1A1 inh inconclusive.
